Measured values taken from PubChem BioAssay (NCATS).
“And” between values parts separate entries of the source, which are not always exact repeats. Equal values may be shown once. Inconclusive results are not listed. The source made the active and inactive calls. Calls come from the whole dose curve; as a rule, active = well fitted curve in the direction sought with a large enough effect; inconclusive = small, poorly fitted or top-dose-only effect, or another doubt; inactive = no such curve, though single readings can be large; an effect the other way counts as inactive or inconclusive.

Key:
[1] = biological target: Cytochrome P450 3A7 (Homo sapiens) (UniProt P24462); assay: Cytochrome P450 family 3 subfamily A member 7 (CYP3A7) small molecule antagonists: luciferase biochemical qHTS assay (AID 1963596); note: % is set by controls: 0 for no effect and ±100 for the full control effect; nearly all actives have a fitted effect of over 40% in size
Outline: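 Recombinant CYP3A7 P450-Glo luminescent assay: enzyme-proluciferin substrate mix preincubated with compound 10 min at room temperature, reaction started with NADPH regeneration system for 1 h. Luciferin detected by luminescence; ketoconazole as positive control.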

[2] = Viability qHTS for spleen associated tyrosine kinase inhibitor (SYKi) drug resistant MV4-11 cells (AID 1963824); note: nearly all actives have a fitted effect of over 35% in size; note: potency is the fitted concentration of half-maximal effect
Outline: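 CellTiter-Glo luminescence, read 10 min after reagent addition, reports viability after a 72 hr compound exposure. Cells are an MV4-11 line made resistant to SYK inhibition, seeded at 500 per well onto compound-containing plates.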

[3] = Cellular viability qHTS for adrenocortical cancer (ACC) cell line SW-13 (AID 1963989); conditions: SW-13 ACC cells viability, CellTiter-Glo, 48 h; activity (max response): active compounds read low; note: nearly all actives have a fitted effect of over 65% in size; note: potency is the fitted concentration of half-maximal effect;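 for activity (max response): cells grown in serum-free medium with ITS supplement; % is set by controls: 0 for no effect and ±100 for the full control effect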
Outline: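 48 h treatment, SW-13 in ITS/DMEM serum-free; doses up to 46 uM; readout CellTiter-Glo luminescence; curve fit four-parameter logistic.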

[4] = Cellular viability qHTS for adrenocortical cancer (ACC) cell line NCI-H295R (AID 1963990); note: nearly all actives have a fitted effect of over 60% in size; note: potency is the fitted concentration of half-maximal effect;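 for activity change, negative = viability loss: 0% = DMSO only wells and -100% = full killing with cytotoxic reference compound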
Outline: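 Compound titrations (up to 46 uM final) are applied to NCI-H295R cultures for 48 h at 37C. Viable cell number is estimated by CellTiter-Glo signal, normalised to DMSO and doxorubicin controls.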

Chain of Cytochrome P450 3A7 (Homo sapiens) (P24462 whole entry, looked up): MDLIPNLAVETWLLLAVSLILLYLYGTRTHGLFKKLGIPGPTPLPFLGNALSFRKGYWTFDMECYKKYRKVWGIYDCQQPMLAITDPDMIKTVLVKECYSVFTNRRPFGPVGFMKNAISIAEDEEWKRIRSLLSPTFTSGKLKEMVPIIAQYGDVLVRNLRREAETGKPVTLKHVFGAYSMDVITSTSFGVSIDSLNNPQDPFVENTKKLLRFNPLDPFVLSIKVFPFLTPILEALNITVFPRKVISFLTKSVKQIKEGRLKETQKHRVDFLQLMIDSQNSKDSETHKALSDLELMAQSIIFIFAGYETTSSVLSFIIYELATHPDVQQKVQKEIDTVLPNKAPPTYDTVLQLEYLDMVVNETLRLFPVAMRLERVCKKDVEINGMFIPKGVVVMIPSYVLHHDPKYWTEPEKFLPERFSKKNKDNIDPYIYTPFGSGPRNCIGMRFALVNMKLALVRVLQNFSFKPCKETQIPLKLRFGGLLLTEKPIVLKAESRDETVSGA

C[C@H]1O[C@@H](O[C@H]2CC[C@@]3(C)[C@H](CC[C@@H]4[C@@H]3C[C@@H](O)[C@]3(C)[C@@H](C5=CC(=O)OC5)CC[C@]43O)C2)C[C@H](O)[C@@H]1O[C@H]1C[C@H](O)[C@H](O[C@H]2C[C@H](O)[C@H](O[C@@H]3O[C@H](CO)[C@@H](O)[C@H](O)[C@H]3O)[C@@H](C)O2)[C@@H](C)O1
active: Potency [2] 133 nM | Potency [3] 0.082 µM | Potency [4] 0.164 µM
inactive: Potency [1]

CN1CCN(N)CC1
inactive: Potency [1] | Potency [2] | activity (max response) [3] -3.26% | Potency [4]

CNCCc1ccccn1
inactive: Potency [1] | Potency [2] | activity (max response) [3] 13.5% | Potency [4]

CCN1CCN(Cc2ccc(NC(=O)c3ccc(C)c(NC(=O)c4cncc(-c5cccs5)c4)c3)cc2C(F)(F)F)CC1
active: Potency [2] 14.6 nM and 26.3 nM | Potency [3] 2 µM | Potency [4] 2.51 µM
inactive: Potency [1]

CC(=O)N(CC(O)CO)c1c(I)c(C(=O)NCC(O)CO)c(I)c(C(=O)NCC(O)CO)c1I (stereo not drawn)
inactive: Potency [1] | Potency [2] | activity (max response) [3] 11.9% | Potency [4]

O=C(O)CP(=O)(O)O
inactive: Potency [1] | Potency [2] | activity (max response) [3] 1.41% | Potency [4]

CCCCCCCCCCCCCCCCCC(=O)O
inactive: Potency [1] | Potency [2] | activity (max response) [3] 18.1% | Potency [4]

NS(=O)(=O)c1ccc(NC(=O)CCC(=O)O)cc1
inactive: Potency [1] | Potency [2] | activity (max response) [3] 4.28% | Potency [4]

CCOc1cc2ncc(C#N)c(Nc3ccc(F)c(Cl)c3)c2cc1NC(=O)/C=C/CN(C)C
inactive: Potency [1]
active: Potency [2] 235 nM | Potency [3] 0.631 µM | Potency [4] 3.55 µM

CCN(CC)C(=O)C1CN2CCc3cc(OC)c(OC)cc3C2CC1OC(C)=O (stereo not drawn)
inactive: Potency [1] | Potency [2] | activity (max response) [3] -2.45% | Potency [4]

CNC(=O)CN(CCN(CCN(CC(=O)[O-])CC(=O)NC)CC(=O)[O-])CC(=O)[O-].O.[Gd+3]
inactive: Potency [1] | Potency [2] | activity (max response) [3] -4.04% | Potency [4]

CC(C)(C)NC[C@H](O)COc1nsnc1N1CCOCC1
inactive: Potency [1] | Potency [2] | activity (max response) [3] -5.85% | Potency [4]

CCCC(=O)O[C@]1(C(=O)CO)CC[C@H]2[C@@H]3CCC4=CC(=O)CC[C@]4(C)[C@H]3[C@@H](O)C[C@@]21C
inactive: Potency [1] | Potency [2] | activity (max response) [3] -3.14% | Potency [4]

Cn1ncc(Cl)c1-c1cc(C(=O)NC(CN)Cc2ccc(F)c(F)c2)oc1Cl (stereo not drawn)
inactive: Potency [1]
active: Potency [2] 4680 nM | Potency [3] 28.2 µM | Potency [4] 3.16 µM

O=C1c2c(O)cccc2Cc2cccc(O)c21
inactive: Potency [1] | Potency [2] | activity (max response) [3] 5.31% | Potency [4]

NS(=O)(=O)c1cc(C2(O)NC(=O)c3ccccc32)ccc1Cl (stereo not drawn)
inactive: Potency [1] | Potency [2] | activity (max response) [3] 17.7% | Potency [4]

O=C(CCCl)NCc1ccccc1
inactive: Potency [1] | Potency [2] | activity (max response) [3] 9.65% | Potency [4]

C[C@@H]1CC[C@@]2(OC1)O[C@H]1C[C@H]3[C@@H]4CC[C@H]5C[C@@H](O)CC[C@]5(C)[C@H]4CC(=O)[C@]3(C)[C@H]1[C@@H]2C
inactive: activity change, negative = inhibition [1] -8.63% [at 4.83 µM] | viability, % of control [2] 73.5% [at 4.97 µM] | activity (max response) [3] 5.1% | activity change, negative = viability loss [4] -14.3% [at 3.81 µM]

CCCCCOC(=O)Nc1nc(=O)n([C@@H]2O[C@H](C)[C@@H](O)[C@H]2O)cc1F
inactive: Potency [1] | Potency [2] | activity (max response) [3] 14.3% and 14.2% | Potency [4]

CC(=O)N(CC(=O)N(C)C)c1ccccc1
inactive: Potency [1] | Potency [2] | activity (max response) [3] -5.65% | Potency [4]

CCCN(CCC)CCc1cccc2c1CC(=O)N2
inactive: Potency [1] | Potency [2] | activity (max response) [3] 8.18% | Potency [4]

Oc1ccccc1C=NCc1ccccc1
inactive: Potency [1] | Potency [2] | activity (max response) [3] 6.8% | Potency [4]

COc1ccc2c(c1)c1c3n2CCN(C)C3=NCC1
inactive: Potency [1] | Potency [2] | activity (max response) [3] 0.0191% | Potency [4]

CC(C)Cn1cnc2c1c(=O)n(C)c(=O)n2C
inactive: Potency [1] | Potency [2] | activity (max response) [3] -11.6% | Potency [4]

CC(=O)OC(C)C[N+](C)(C)C (stereo not drawn)
inactive: Potency [1] | Potency [2] | activity (max response) [3] -1.07% | Potency [4]

CC1(C)O[C@@H]2[C@@H](CO[C@@]3(COS(N)(=O)=O)OC(C)(C)O[C@@H]23)O1
inactive: Potency [1] | Potency [2] | activity (max response) [3] 9.55% | Potency [4]

OCCCc1ccccc1
inactive: Potency [1] | Potency [2] | activity (max response) [3] 4.32% | Potency [4]
